This passage reports cytotoxicity results from PubChem BioAssay AID431 (Sanford-Burnham Center for Chemical Genomics, 2006).

Molecules are shown by their SMILES. About 1,100 (1.7%) of roughly 63,000 compounds were called active. This excerpt belongs to a sample that is enriched for actives. Measured potencies and affinities stand elsewhere. Values without a mark were called inactive.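 Rule for the calls: active = compounds whose percent cytotoxicity in the single-dose primary screen, scaled between solvent and toxic-drug controls, exceeds 50; inactive = the rest.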

The assay can be described thus: cytotoxicity in KRAS-transformed pancreatic duct cells, primary screen, cell-based, fluorescence, HTS (AID 431).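 Note: 0% = DMSO solvent wells and 100% = doxorubicin-treated wells.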 The conditions noted are these: HPDE-C7K KRASV12 cells, Alamar Blue viability, 48 h; at 10 µM; hits give high values. On the technique in general: Alamar Blue is a resazurin reagent that responds to reducing activity.
As to `Cn1c(=O)oc2cc(S(=O)(=O)NC3CCCc4ccccc43)ccc21` (stereo not given), the cytotoxicity is -4%. Turning to `COc1ccc(OC)c(NC(=O)CC(NCCC2=CCCCC2)C(=O)O)c1` (stereo not given), the cytotoxicity is -16.9%. The value for `CC1(N2CCOCC2)CC2(O)C(=[N+]1[O-])CCc1c2no[n+]1[O-]` (stereo not given) was 58.3% (active). As for `O=C(CN1CCN(C(=O)c2ccccc2F)CC1)Nc1ccc(Br)cc1`, the cytotoxicity was -5.9%. On to `Cc1c(NC(=O)c2ccc(Br)o2)c(=O)n(-c2ccccc2)n1C`, for which the cytotoxicity is 12.6%. The value for `CSc1ccc(S(=O)(=O)Nc2ccc3c(c2)OCCO3)cc1` was 9.5%. In the case of `c1cn2cc(-c3ccc4c(c3)OCO4)nc2s1`, the cytotoxicity was 15.3%. With `Cc1cc2c(N=O)c(NO)ccc2[nH]1`, the cytotoxicity was 79.2% (active).

With `Cc1ccc(Nc2nc(N)nc(CN3CCN(c4ccccc4)CC3)n2)cc1Cl`, the cytotoxicity is 54.7% (active). Regarding `COc1ccc(C(=O)OC(C)CN2CCOCC2)cc1OC` (stereo not given), the cytotoxicity is -10%. Turning to `O=c1/c(=C\c2cccnc2)sc2nc3ccccc3n12`, the cytotoxicity was -13.6%. As for `Cc1nc(SCC(=O)CC(=O)OC(C)C)c(C#N)c(C)c1C`, the cytotoxicity is -4.4%.

`CCOC(=O)C1CCCN(c2nc3ccccc3nc2C(C#N)C(=O)OC(C)C)C1` (stereo not given): the cytotoxicity was -4.8%. Turning to `COc1ccc(OC)c(Nc2nc(-c3sc(C)nc3C)cs2)c1`, the cytotoxicity is 26.2%.

With `Cc1ccc(CNC(=O)CCCn2c(=O)[nH]c3ccccc3c2=O)cc1`, the cytotoxicity is -8.5%.

In the case of `CCN(CC(=O)NC1CCCCC1)S(=O)(=O)c1ccc(Cl)cc1`, the cytotoxicity was -13.6%. Consider `O=C1N=c2ccccc2=C1c1sc(=S)n(CC2CCCO2)c1O` (stereo not given), for which the cytotoxicity is 20.6%.

For `Cc1ccc(S(=O)(=O)NCCC(=O)Nc2nnc(C3CC3)s2)cc1C`, the cytotoxicity is 5.5%. As for `CSCSC1=C(C#N)C(c2ccccc2Cl)C(C(C)=O)=C(C)N1` (stereo not given), the cytotoxicity was 23.4%. The value for `COc1cccc(C2=NOC(C(=O)NCc3ccc(F)cc3)C2)c1` (stereo not given) was 49.7%; that for `CCCCC(=O)Nc1ccc(C(=O)NCc2ccncc2)cc1` was -7.4%; that for `COc1cccc(N2C(=O)CC(N3CCC(C(N)=O)(N4CCCCC4)CC3)C2=O)c1` (stereo not given) was -2.6%.

`Cc1nc(N)sc1-c1csc(Nc2ccccc2)n1`: the cytotoxicity is 49%.

`Cc1nc(CN2CCN(C(=O)NC3(c4ccccc4)CC3)CC2)cs1`: the cytotoxicity was -4.3%. With `OCC(CO)(CO)N=Cc1c(O)ccc2ccccc12`, the cytotoxicity is 68% (active). The value for `Cc1nnc(SCC(=O)n2c3c(c4ccccc42)CCCC3)s1` was 6.2%; that for `COc1cc(C2Nc3cc(Cl)c(S(N)(=O)=O)cc3S(=O)(=O)N2)cc(OC)c1OC` (stereo not given) was -17.3%. For the molecule `COc1ccc(S(=O)(=O)Cc2ccc(C(=O)N3CCN(c4cccc(C)c4C)CC3)o2)cc1`, the cytotoxicity is 48.2%. With `OC(COc1ccc(Cl)c2ccccc12)CN1CCN(c2ccccn2)CC1` (stereo not given), the cytotoxicity is 18.3%.

As to `Cc1csc(NC(=O)C2CCN(C(=O)CSc3nnc(C)n3Cc3ccccc3)CC2)n1`, the cytotoxicity is -14%. For the molecule `CCOc1ccc(-c2[nH]ncc2Oc2cccc(OC)c2)c(O)c1`, the cytotoxicity is 58.3% (active). The value for `CC(Oc1ccc(Cl)cc1Cl)C(=O)NCCCn1ccnc1` (stereo not given) was 2.8%.

As to `Cc1cccc2cc(C(c3nnnn3CC3CCCO3)N3CCCC4(CCCCC4)C3)c(=O)[nH]c12` (stereo not given), the cytotoxicity is -12.9%.

On to `O=C(CCN1CCc2ccccc2C1)Nc1ccc2c(c1)OCO2`, for which the cytotoxicity was -0.3%.

Take `Cc1ccc(CN(Cc2cccnc2)C(=O)CN2C(=O)COc3ccccc32)o1`: the cytotoxicity is -12.5%. With `CCCCNS(=O)(=O)c1ccc2nc(SCC(=O)Nc3sccc3C#N)[nH]c2c1`, the cytotoxicity is 80.6% (active).

For the molecule `Cn1c(=O)c2c(SCc3ccccn3)nc(-c3ccccc3)nc2n(C)c1=O`, the cytotoxicity was 6.7%. `Cc1ccc(S(=O)(=O)Nc2cccc(-c3cn4ccsc4n3)c2)cc1`: the cytotoxicity is 64% (active). As to `Cc1cc(C)n(-c2nc(Nc3ccccc3)nc(-n3nc(C)cc3C)n2)n1`, the cytotoxicity was 9.6%.

For the molecule `Cc1ccccc1C(=O)N1CCC(C(=O)Nc2cccc(F)c2)CC1`, the cytotoxicity is 3%. As for `Cc1cc(C(=O)Oc2ccccc2C(=O)O)c(C)o1`, the cytotoxicity is -8%.

`COc1ccc(CCCc2nnc(SCC(=O)Nc3nccs3)n2C)cc1C`: the cytotoxicity is -0.1%.

Turning to `Cc1cc(C)c(C)c(S(=O)(=O)NCc2cccnc2)c1C`, the cytotoxicity is -6.4%.

`O=C(Nc1nccs1)c1ccc(COc2ccccc2Br)o1`: the cytotoxicity was 51% (active). For the molecule `CC(=O)c1cc(F)c(N2CCCC2)cc1C`, the cytotoxicity is -6.1%.

`COCCN1Cc2cccc(C(=O)Nc3cccc(OC)c3)c2C1=O`: the cytotoxicity was -3.5%. Take `Cn1c(N2CCCC2)nc2c1c(=O)n(Cc1ccc(Cl)cc1)c(=O)n2C`: the cytotoxicity is 26.3%. As for `CCOC(=O)c1sc2nc(NC(=O)C(C)(C)C)sc2c1C`, the cytotoxicity was 2.1%. With `COc1cc(C2C(C#N)=C(N)Oc3cc(N)ccc32)cc(OC)c1OC` (stereo not given), the cytotoxicity was 54.9% (active). In the case of `CSc1nc2ccc(NS(=O)(=O)c3ccc(Cl)s3)cc2s1`, the cytotoxicity is 54.6% (active). `C[C@]12CC[C@@H]3c4ccc(O)cc4CC[C@H]3[C@@H]1CC[C@@H]2OC(=O)CCC(=O)O`: the cytotoxicity was -1.7%. The value for `CSc1nc(SCC(=O)NCc2ccco2)c2c3c(sc2n1)COC(C)(C)C3` was 50.1% (active).

In the case of `O=C(NCCCN1CCOCC1)c1ccc(CS(=O)(=O)c2cccc(C(F)(F)F)c2)o1`, the cytotoxicity was -4.8%. As for `Cc1cc(-c2ccccc2)nc(=O)[nH]1`, the cytotoxicity was -3%. As for `CCCCc1ccc(NC(=O)OC)cc1`, the cytotoxicity is -10.3%.

`COc1cccc(C2CC(=O)Nc3cc4c(cc32)OCCO4)c1OC(C)C` (stereo not given): the cytotoxicity is 34.4%. With `COc1cc(S(=O)(=O)n2nnc3ccccc32)c(OC)cc1Cl`, the cytotoxicity was 59.1% (active). With `COc1ccc(N=c2oc3cc(O)ccc3cc2C(=O)NCC2CCCO2)cc1` (stereo not given), the cytotoxicity was -0.1%.

`CN1CCN(C(c2cccnc2)c2ccc3cccnc3c2O)CC1` (stereo not given): the cytotoxicity is -15.1%. Turning to `COc1ccc(OC)c(NS(=O)(=O)c2ccc3c(c2)CCC(=O)N3)c1`, the cytotoxicity was 3.2%. Consider `CCN(CC)c1ccc(NC(=O)Nc2cccc(C(C)=O)c2)cc1`, for which the cytotoxicity was 16.4%. The value for `CCc1c(C)nc(Nc2nc(C)c3cc(OC)ccc3n2)[nH]c1=O` was 49.1%. `CCn1ncc(C2=NOC(C(=O)NCc3ccccc3)C2)c1C` (stereo not given): the cytotoxicity was 48.7%. On to `Cc1cc(NC(=O)c2ccc(Cn3nc(C)c(Br)c3C)o2)no1`, for which the cytotoxicity was 6.8%. The value for `CCOC(=O)N1CCN(C(=O)Nc2ccc(Cl)cc2Cl)CC1` was 0.2%. Regarding `CC1=C(C(=O)Nc2ccccc2)C(c2ccco2)C(C#N)=C(SCc2ccccc2)N1` (stereo not given), the cytotoxicity was 57.7% (active).

On to `Cc1cccc(-n2c(Cc3cc(=O)[nH]c(=O)[nH]3)nnc2SCC(=O)NCc2ccco2)c1`, for which the cytotoxicity was -4.5%. Take `CC(C)CC(=O)N1CCN(S(=O)(=O)c2ccc(F)cc2)CC1`: the cytotoxicity was 0.4%. The value for `COc1ccc(CCNc2ncnc3[nH]ncc23)cc1OC` was -5.5%; that for `CCCC(=O)NCCc1nc2ccccc2n1C` was -5.4%; that for `Cc1ccc(S(=O)(=O)N2CCN(S(=O)(=O)N3CCCCC3)CC2)c(C)c1` was 6.6%. Regarding `CCOC(=O)N1CCC(NC(=O)Cn2cccc2C(=O)c2ccccc2)CC1`, the cytotoxicity is -6.2%.

In the case of `CC1CCCC(C)N1C(=O)Cn1c(=O)sc2ccccc21` (stereo not given), the cytotoxicity was 0.8%. Regarding `CCSc1nnc([C@@H]2CCCN2C(=O)OC(C)(C)C)o1`, the cytotoxicity is -8.4%. Take `Cc1cc(C)cc(N2C(=O)CC(N3CCOCC3)C2=O)c1` (stereo not given): the cytotoxicity was 1.2%. The value for `O=C(CSc1ncc(-c2ccccc2)nn1)NCc1ccco1` was -13.8%; that for `CCCC(=O)Nc1ccccc1NC(=O)CN(C)S(=O)(=O)c1ccccc1` was -1.8%. The value for `O=C(CN(Cc1ccco1)S(=O)(=O)c1cccs1)Nc1ccccc1C(F)(F)F` was -23.6%; that for `CCOC(=O)CSC1=C(C#N)C(c2ccc(C)o2)CC(=O)N1` (stereo not given) was 67.9% (active). As to `O=C(NCCc1ccccc1)C1CCCN(S(=O)(=O)c2cccnc2)C1` (stereo not given), the cytotoxicity is -7.8%. In the case of `COC(=O)c1ccc(C)c(NS(=O)(=O)c2ccc(OC)cc2)c1`, the cytotoxicity was 65.2% (active). With `CCOC(=O)c1cc2c(c(CSc3nc4ccccc4c(=O)n3Cc3ccco3)c1)OCOC2`, the cytotoxicity is 62.1% (active). For `CC(=O)O[C@]1(C(C)=O)CC[C@H]2[C@@H]3C[C@H](C)C4=CC(=O)CC[C@]4(C)[C@H]3CC[C@@]21C`, the cytotoxicity is 3.4%. The value for `Cc1n[nH]c(C)c1S(=O)(=O)N1CCN(C(=O)c2ccco2)CC1` was 4%; that for `Cc1ncoc1C(=O)Nc1ccc(Oc2ccccc2)cc1` was -7.3%; that for `C#CC(C)(C)NC(=O)c1ccccc1OC` was -11.3%. On to `Cc1sc2nc(SCC(=O)c3cc(C)n(CC4CCCO4)c3C)n(C(C)C)c(=O)c2c1C` (stereo not given), for which the cytotoxicity is 22.2%.

With `CCc1nnc(NC(=O)CSc2nnc(Cc3ccccc3)n2-c2ccccc2)s1`, the cytotoxicity is -4.7%. The value for `O=C(Nc1ccccc1C(=O)N1CCCC1)c1cccc(S(=O)(=O)N2CCCCCC2)c1` was -4.2%; that for `CC1CCCC(C)N1C(=O)Cn1c(SCC(=O)Nc2ccc3c(c2)OCO3)nc2ccccc21` (stereo not given) was 8.4%. As for `O=C(Nc1nnc(-c2cccs2)o1)c1cccc(F)c1`, the cytotoxicity was 21.9%. On to `CCOC(=O)c1[nH]c(C)c(C(=O)Nc2ccc(Cl)cc2)c1C`, for which the cytotoxicity was 10.1%. `COc1cc(C(=O)Oc2c(CN3CCOCC3)cc(Cl)c3cccnc23)cc(OC)c1OC`: the cytotoxicity is 18.4%. The value for `CCOc1ccccc1NC(=O)N1CCCC1C(=O)Nc1ccc(NC(C)=O)cc1` (stereo not given) was -3.3%. `CCn1c(=O)c(C(=O)NCCc2ccccc2)c(O)c2ccccc21`: the cytotoxicity is -11.5%.
